{"source": "PubChem BioAssay AID588351", "about": "(The Scripps Research Institute Molecular Screening Center, 2011)", "note": "Among all 1,900 compounds or so, about 1,600 (84%) were called active.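 The calls were made as follows: active = mean activation above a set limit taken from the primary screen (cut at about 8% in these data); inactive = the rest.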 So high a share suggests a set chosen from earlier hits. Only a sample is shown."}
{"assay": "frataxin promoter-driven luciferase activation – cell-based, luminescence, HEK293 lucGAA850, triplicate, confirmation (AID 588351);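 also: 0% = DMSO wells and 100% = 10 µM SAHA wells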", "conditions": "HEK293 lucGAA850 FXN promoter luciferase reporter, 24 h; at 6 µM; active compounds read high"}
{"smiles": "CC(C)(C)c1ccc(OC(=O)N2CCCCC2)cc1", "activation": "35% (active)"}
